Laboratory results as given in PubChem BioAssay (NCATS).
Inconclusive results are not listed. Entries that show only a call come without a potency. Where a structure was tested more than once in an assay, its records may differ in their call. Calls of active or inactive are those of the source. Unless noted, calls follow the shape of the dose curve; as a rule, active = well fitted curve in the direction sought with a large enough effect; inconclusive = small, poorly fitted or top-dose-only effect, or another doubt; inactive = no such curve, though single readings can be large; an effect the other way counts as inactive or inconclusive.

What was measured:
[1] = Cytometry Cell-Based qHTS for Inhibitors of the mTORC1 Signaling Pathway in MEF cells (AID 2668); also: potency is read from the fitted curve at half-maximal effect
Method in brief: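 Phospho-rpS6 (Ser235/236) immunofluorescence over PI signal, scored as % positive cells using thresholds from 7.5 nM rapamycin and DMSO wells, after 24 h compound exposure of WT-Tsc2-rescued Tsc2-/-, p53-/- MEFs. PI cell count recorded for viability.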

[2] = target: Ubiquitin carboxyl-terminal hydrolase 2 (Homo sapiens) (UniProt O75604); test: qHTS Validation Assay for Inhibitors of Ubiquitin-specific Protease USP2a Using CHOP2 as the Reporter (AID 463106)
Method in brief: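 Inhibition is expressed relative to NEM as the full-inhibition control, with concentration-response curves classed by fit quality, magnitude and activity. Enzyme (USP2 core, 10nM) meets 25nM Ub-CHOP2 after compound preincubation; readings are taken at 60min.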

[3] = target: Tumor susceptibility gene 101 protein (Homo sapiens) (UniProt Q99816); test: qHTS Validation Assay for Iinhibitors of HIV-1 Budding by Blocking the Interaction of PTAP/TSG101 (AID 485342; calls by dose curve)
Tumor susceptibility gene 101 protein (Homo sapiens), sequence (Q99816 whole entry, looked up, the tested form may be a part): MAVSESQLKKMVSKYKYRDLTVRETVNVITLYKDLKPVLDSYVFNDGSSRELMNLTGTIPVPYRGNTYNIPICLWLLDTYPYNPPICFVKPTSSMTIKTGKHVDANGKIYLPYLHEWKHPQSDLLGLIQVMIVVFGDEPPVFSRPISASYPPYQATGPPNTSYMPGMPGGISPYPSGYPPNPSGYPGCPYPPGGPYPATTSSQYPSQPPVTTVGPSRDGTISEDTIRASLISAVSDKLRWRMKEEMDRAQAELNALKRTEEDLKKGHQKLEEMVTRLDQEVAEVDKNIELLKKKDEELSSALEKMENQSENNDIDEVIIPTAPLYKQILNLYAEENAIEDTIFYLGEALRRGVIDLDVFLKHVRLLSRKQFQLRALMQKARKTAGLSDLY
Method in brief: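 Fluorescence polarization of 50 nM FITC-PTAP peptide bound to 10 uM Tsg101 binding domain was read after 20 min room-temperature incubation with compounds, in 10 mM HEPES pH 7.5, 0.15 M NaCl, 0.01% Tween 20.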

[4] = target: Beta-2 adrenergic receptor (Homo sapiens) (UniProt P07550); test: qHTS validation assay of beta-arrestin-biased ligands of beta2-adrenergic receptor (AID 485366)
Beta-2 adrenergic receptor (Homo sapiens), sequence (P07550 whole entry, looked up): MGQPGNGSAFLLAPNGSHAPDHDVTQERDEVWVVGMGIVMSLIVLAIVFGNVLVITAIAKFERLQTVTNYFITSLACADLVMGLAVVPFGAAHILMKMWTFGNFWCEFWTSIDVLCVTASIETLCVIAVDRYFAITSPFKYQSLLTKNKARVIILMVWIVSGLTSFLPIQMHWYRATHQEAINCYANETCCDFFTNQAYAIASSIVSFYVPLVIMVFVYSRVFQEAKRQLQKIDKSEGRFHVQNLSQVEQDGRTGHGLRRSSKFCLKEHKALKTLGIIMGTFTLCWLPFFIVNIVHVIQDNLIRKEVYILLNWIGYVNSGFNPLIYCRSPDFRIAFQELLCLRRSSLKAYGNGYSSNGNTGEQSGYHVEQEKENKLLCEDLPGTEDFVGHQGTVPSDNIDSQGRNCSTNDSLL
Method in brief: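 qHTS, Tango cells, 1500 cells/well, DMEM + 1% FBS. Cpd 18 hr at 37 degrees C. Luciferin/ATP/CoA detection mix, 15 min RT, luminescence read. %Activity from corrected signal; CRC fit, curve class.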

[5] = Quantitative high throughput screen for delayed death inhibitors of the malarial parasite plastid, 48 hour incubation (AID 488752); also: nearly all actives have a fitted effect of over 65% in size; also: potency is read from the fitted curve at half-maximal effect
Method in brief: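 One-generation (48 h) growth assay: a decrease in luciferase signal from an integrated reporter in P. falciparum-infected red cells (0.1% parasitemia, 2% hematocrit) after compound exposure at 37 C indicates parasite inhibition.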

[6] = target: Thioredoxin reductase 1, cytoplasmic (Rattus norvegicus) (UniProt O89049); test: qHTS Assay for Substrates of Mammalian Selenoprotein Thioredoxin Reductase 1 (TrxR1) (AID 488772);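 also: series mostly up to about 57 µM; a drop in NADPH fluorescence below the no-compound background marks a TrxR1 substrate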
Thioredoxin reductase 1, cytoplasmic (Rattus norvegicus), sequence (O89049 whole entry, looked up): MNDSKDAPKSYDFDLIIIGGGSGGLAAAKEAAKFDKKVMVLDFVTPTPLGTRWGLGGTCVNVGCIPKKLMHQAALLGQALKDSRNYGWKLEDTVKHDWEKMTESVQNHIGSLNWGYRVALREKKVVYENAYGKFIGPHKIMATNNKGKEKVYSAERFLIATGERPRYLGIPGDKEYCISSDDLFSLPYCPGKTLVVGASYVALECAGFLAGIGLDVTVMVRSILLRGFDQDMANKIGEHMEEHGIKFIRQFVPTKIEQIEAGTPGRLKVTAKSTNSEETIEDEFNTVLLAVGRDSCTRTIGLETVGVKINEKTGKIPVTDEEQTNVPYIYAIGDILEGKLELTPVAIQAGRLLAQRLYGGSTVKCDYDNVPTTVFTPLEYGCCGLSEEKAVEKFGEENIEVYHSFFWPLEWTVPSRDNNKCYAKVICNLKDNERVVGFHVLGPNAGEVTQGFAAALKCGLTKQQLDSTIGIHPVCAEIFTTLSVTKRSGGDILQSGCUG
Method in brief: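 In this dual-purpose format, potential substrates are identified from the first fluorescence read after selenite addition, not from the 8-minute delta. Rat enzyme is preincubated with NADPH and then with compound at ~22 deg C.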

[7] = target: Thioredoxin reductase 1, cytoplasmic (Rattus norvegicus) (UniProt O89049); test: qHTS Assay for Inhibitors of Mammalian Selenoprotein Thioredoxin Reductase 1 (TrxR1) (AID 488773); conditions: Potency: inhibition;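 also: drop in NADPH fluorescence over an 8 min run after selenite addition; series mostly up to about 57 µM; nearly all actives have a fitted effect of over 40% in size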
Method in brief: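 Inhibition is scored from the loss of NADPH fluorescence between first and last reads of an 8-min kinetic run. Selenite (400 uM) was the substrate, added after 15 min compound preincubation at room temperature.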

[8] = target: Flap endonuclease 1 (Homo sapiens) (UniProt P39748); test: qHTS Validation Assay for the Inhibitors of Human Flap endonuclease 1 (FEN1) (AID 488816); also: potency is read from the fitted curve at half-maximal effect
Method in brief: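 Steps: add FEN1 (10 nM reagent) or buffer only; pin compounds; hold 15 min at room temperature; start with substrate, 50 nM final; read at 0 and 15 min; correct, normalize and fit a four-parameter Hill curve.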

[9] = target: M-phase phosphoprotein 8 (Homo sapiens) (UniProt Q99549); test: qHTS Validation Assay for Inhibitors for MPP8 Chromodomain Interactions with Methylated Histone Tails (AID 488949); also: nearly all actives have a fitted effect of over 55% in size; also: potency is read from the fitted curve at half-maximal effect
Method in brief: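 AlphaScreen proximity signal from streptavidin donor and Ni-chelate acceptor beads (10 ug/mL each) reported binding of MPP8 to trimethyl-K9 H3(1-18) peptide, both at 50 nM. The complex formed 30 min before a 30 min compound exposure at room temperature, in PBS pH 7.4.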

[10] = target: Chromobox protein homolog 1 (Homo sapiens) (UniProt P83916); test: qHTS Validation Assay for Inhibitors of HP1-beta Chromodomain Interactions with Methylated Histone Tails (AID 488953); also: nearly all actives have a fitted effect of over 50% in size; also: potency is read from the fitted curve at half-maximal effect
Chromobox protein homolog 1 (Homo sapiens), sequence (P83916 whole entry, looked up): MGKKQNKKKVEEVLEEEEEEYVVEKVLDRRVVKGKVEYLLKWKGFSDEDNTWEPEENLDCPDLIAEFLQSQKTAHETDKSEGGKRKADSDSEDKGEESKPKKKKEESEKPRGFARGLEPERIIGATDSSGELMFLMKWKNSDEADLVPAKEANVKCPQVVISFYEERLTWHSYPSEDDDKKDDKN
Method in brief: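 AlphaScreen proximity signal from streptavidin donor and nickel chelate acceptor beads (final 10 ug/mL) after 30 min dark incubation. Compounds had 30 min at room temperature with preformed complex of 50 nM HP1-beta and 50 nM b-H3(1-18)K9me3 in PBS pH 7.4 with 0.01% Tween-20.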

[11] = target: Transient receptor potential cation channel subfamily V member 1 (Homo sapiens) (UniProt Q8NER1); test: HTS Assay for Compounds that Act as Enhancers of the Vanilloid Receptor 1 (AID 488979)
Method in brief: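 TRPV1-expressing cells loaded with Fluo-8 calcium dye; compounds added and calcium influx read kinetically for 3 min (agonist phase), then capsaicin at EC20 added and read 2 min more for enhancement. Fluorescence ex 480/em 520 nm.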

[12] = target: Thyrotropin receptor (Homo sapiens) (UniProt P16473); test: qHTS Assay for Antagonists of the Thyroid Stimulating Hormone Receptor (AID 488980); also: series mostly up to about 58 µM
Thyrotropin receptor (Homo sapiens), sequence (P16473 whole entry, looked up): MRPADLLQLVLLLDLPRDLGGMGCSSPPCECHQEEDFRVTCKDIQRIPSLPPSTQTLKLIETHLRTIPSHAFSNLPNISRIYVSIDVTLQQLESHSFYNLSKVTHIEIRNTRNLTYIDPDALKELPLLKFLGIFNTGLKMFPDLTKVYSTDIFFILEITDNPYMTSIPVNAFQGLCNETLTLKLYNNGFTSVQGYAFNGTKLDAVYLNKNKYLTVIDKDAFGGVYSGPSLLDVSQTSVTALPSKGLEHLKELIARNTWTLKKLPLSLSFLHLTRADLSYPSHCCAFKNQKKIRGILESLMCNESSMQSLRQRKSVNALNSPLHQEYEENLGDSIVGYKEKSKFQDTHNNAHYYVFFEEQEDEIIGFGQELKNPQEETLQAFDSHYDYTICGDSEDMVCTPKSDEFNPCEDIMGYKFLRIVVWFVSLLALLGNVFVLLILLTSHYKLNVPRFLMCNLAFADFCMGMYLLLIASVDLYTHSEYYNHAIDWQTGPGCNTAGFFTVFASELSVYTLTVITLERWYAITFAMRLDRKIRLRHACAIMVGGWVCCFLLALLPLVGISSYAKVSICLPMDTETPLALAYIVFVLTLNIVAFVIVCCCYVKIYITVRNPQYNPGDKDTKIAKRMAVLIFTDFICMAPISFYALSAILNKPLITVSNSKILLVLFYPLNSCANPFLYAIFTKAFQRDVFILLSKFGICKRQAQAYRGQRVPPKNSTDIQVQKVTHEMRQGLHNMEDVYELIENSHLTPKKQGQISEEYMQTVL
Method in brief: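 Inhibition of cAMP raised by EC80 TSH (4 nM final) was read by HTRF, with lysate cAMP competing against cAMP-d2 for cryptate antibody after 30 min at room temperature. The cells were transfected HEK293 held in phosphodiesterase inhibitor RO 20-1724 at 70 uM.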

[13] = target: D(1A) dopamine receptor (Homo sapiens) (UniProt P21728); test: HTS Assay for Allosteric Agonists of the Human D1 Dopamine Receptor: Primary Screen for Agonists (AID 488981); also: potency is read from the fitted curve at half-maximal effect
D(1A) dopamine receptor (Homo sapiens), sequence (P21728 whole entry, looked up): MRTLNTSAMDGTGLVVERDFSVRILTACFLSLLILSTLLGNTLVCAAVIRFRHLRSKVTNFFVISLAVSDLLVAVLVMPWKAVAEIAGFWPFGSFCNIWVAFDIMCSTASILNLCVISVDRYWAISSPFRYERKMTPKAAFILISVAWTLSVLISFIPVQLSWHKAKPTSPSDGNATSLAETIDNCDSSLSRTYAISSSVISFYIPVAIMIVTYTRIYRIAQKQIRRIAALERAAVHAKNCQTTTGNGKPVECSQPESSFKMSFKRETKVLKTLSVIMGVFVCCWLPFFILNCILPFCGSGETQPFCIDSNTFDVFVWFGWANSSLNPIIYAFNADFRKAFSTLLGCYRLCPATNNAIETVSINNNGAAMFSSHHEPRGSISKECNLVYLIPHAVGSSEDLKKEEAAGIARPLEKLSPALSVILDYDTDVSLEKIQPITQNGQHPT
Method in brief: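 Tetracycline-induced HEK293 T-REx cells force-coupled to calcium signalling were incubated overnight at 30 C and dye-loaded at room temperature. Calcium flux over 180 s after compound addition flagged agonists; a further 180 s read after EC20 dopamine flagged potentiators.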

[14] = Validation screen for small molecules that induce DNA re-replication in MCF 10A normal breast cells (AID 463097); also: nearly all actives have a fitted effect of over 60% in size; also: potency is read from the fitted curve at half-maximal effect
Method in brief: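 Read-out is Hoechst total nuclear intensity by fluorescence scanning imager, flagging increased high-DNA-content nuclei. Compounds were incubated with MCF 10A cells for 48 hr (37 C, 5% CO2) before 40 min staining.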

[15] = target: DNA polymerase III PolC-type (Bacillus subtilis (strain 168)) (UniProt P13267); test: qHTS Validation Assay for the Inhibitors of DNA Replication in Gram-Positive Bacteria (AID 485295); also: potency is read from the fitted curve at half-maximal effect
DNA polymerase III PolC-type (Bacillus subtilis (strain 168)), sequence (P13267 whole entry, looked up): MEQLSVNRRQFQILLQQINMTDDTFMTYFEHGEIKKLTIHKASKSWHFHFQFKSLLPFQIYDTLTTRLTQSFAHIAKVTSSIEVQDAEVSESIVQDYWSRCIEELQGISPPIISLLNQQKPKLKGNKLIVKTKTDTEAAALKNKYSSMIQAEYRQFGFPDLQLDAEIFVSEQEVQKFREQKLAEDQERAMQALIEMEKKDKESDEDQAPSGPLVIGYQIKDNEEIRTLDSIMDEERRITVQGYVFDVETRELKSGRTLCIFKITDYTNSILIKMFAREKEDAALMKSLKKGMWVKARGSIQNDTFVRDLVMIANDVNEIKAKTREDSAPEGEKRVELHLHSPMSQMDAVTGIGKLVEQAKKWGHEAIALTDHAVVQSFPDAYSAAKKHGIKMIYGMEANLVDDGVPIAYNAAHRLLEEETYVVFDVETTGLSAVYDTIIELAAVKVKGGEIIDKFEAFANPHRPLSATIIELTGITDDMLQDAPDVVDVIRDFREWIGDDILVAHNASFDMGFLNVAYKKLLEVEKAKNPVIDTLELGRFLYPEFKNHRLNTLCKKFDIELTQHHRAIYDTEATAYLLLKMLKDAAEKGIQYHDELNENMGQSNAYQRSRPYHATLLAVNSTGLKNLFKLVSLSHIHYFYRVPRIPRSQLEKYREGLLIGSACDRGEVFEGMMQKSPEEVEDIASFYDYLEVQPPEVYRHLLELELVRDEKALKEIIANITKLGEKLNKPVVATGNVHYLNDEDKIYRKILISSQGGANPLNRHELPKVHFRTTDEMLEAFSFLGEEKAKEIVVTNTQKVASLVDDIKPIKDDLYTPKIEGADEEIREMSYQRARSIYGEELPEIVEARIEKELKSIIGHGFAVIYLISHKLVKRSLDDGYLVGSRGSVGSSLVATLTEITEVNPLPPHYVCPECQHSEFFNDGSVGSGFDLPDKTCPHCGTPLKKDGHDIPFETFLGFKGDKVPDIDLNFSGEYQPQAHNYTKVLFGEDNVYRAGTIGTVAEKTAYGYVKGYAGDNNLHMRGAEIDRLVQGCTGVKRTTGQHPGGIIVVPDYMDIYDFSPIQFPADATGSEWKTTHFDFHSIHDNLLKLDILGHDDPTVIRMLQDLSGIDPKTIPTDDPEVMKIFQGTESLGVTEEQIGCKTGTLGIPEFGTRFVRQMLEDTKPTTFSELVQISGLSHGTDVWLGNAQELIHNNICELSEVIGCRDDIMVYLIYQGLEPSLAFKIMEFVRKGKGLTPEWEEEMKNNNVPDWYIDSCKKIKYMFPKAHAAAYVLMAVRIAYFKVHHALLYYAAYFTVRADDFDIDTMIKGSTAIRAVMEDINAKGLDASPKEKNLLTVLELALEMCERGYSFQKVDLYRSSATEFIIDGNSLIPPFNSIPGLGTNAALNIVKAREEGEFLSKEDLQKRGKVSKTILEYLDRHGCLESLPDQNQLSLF
Method in brief: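 Double-stranded DNA product detected by PicoGreen fluorescence after EDTA quench. Compound incubated with B. subtilis holoenzyme (PolC, beta subunit, SSB, primase) before substrate addition; primed replication of M13Gori with dNTPs and NTPs at room temperature; DMSO defines 0% inhibition.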

[16] = target: Methanococcus maripaludis chaperonin (MmCpn) (UniProt Q6LX38); test: High-Throughput Screening for Modulators of Cytosolic Chaperonin Activity: MmCpn Primary Screen (AID 488978);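 also: 50 nM MmCpn enzyme hydrolysing 30 µM ATP at 37 °C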
Methanococcus maripaludis chaperonin (MmCpn), sequence (Q6LX38 1-543): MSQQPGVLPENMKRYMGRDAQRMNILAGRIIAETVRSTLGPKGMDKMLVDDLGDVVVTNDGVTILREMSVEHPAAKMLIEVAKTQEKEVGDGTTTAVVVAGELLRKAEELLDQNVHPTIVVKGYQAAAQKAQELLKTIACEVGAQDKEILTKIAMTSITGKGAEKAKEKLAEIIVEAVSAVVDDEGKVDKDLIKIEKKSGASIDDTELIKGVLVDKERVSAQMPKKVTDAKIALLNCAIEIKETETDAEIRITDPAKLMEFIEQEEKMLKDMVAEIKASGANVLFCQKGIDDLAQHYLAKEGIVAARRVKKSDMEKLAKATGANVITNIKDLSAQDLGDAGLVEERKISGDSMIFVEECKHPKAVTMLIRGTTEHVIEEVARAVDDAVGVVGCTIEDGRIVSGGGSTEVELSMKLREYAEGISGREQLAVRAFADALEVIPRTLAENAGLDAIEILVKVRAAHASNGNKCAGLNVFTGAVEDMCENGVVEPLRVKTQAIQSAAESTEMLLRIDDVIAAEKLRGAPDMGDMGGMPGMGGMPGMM
Method in brief: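 ATPase activity of 50 nM MmCpn was assayed with 30 uM ATP, 10 minutes at 37C, after a 5 min compound preincubation at room temperature. ADP production was read as HTRF emission at 590 and 665 nm.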

[17] = qHTS Validation Assay to Find Inhibitors of Chronic Active B-Cell Receptor Signaling (AID 485345; active = well fitted curve in the direction sought with a large enough effect in the main read-out, with a control signal flat, not every such curve was filed as active)
Method in brief: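 TMD8 ABC-DLBCL cells with dox-inducible green luciferase–IκBα fusion and red native luciferase; compounds 46 uM–3 nM, 4 h at 37C with doxycycline in 0.5% FBS IMDM. Green/red ratio normalized to basal and 10 uM MG-132.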

[18] = High Content Imaging Cell-Based qHTS for Inhibitors of the mTORC1 Signaling Pathway in MEF Cells (AID 2667); also: potency is read from the fitted curve at half-maximal effect
Method in brief: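 Fixed-cell imaging of phospho-S6 (Ser235/236, Alexa-488) after 24 hrs of compound treatment at 37 degree Celsius. Signal was normalized to Hoechst, and thresholds from the highest and lowest wells split cells into % active versus % non-active.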

[19] = target: ATP-dependent 6-phosphofructokinase (Trypanosoma brucei brucei) (UniProt O15648); test: qHTS Validation Assay to Find Inhibitors of T. brucei phosphofructokinase (AID 485368); conditions: outcome: dose series up to 57.5 µM
Method in brief: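 Luminescent ADP detection measures PFK turnover of fructose-6-phosphate (0.5 mM) with ATP (0.1 mM) at pH 8.0. Reaction runs 45 min at room temperature with 1.25 nM enzyme; inhibitors tested as titrations up to 57 uM.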

[20] = Quantitative high throughput screen for delayed death inhibitors of the malarial parasite plastid, 96 hour incubation (AID 488745); also: nearly all actives have a fitted effect of over 70% in size; also: potency is read from the fitted curve at half-maximal effect
Method in brief: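 Decreased firefly luciferase luminescence indicates inhibited growth of reporter-integrated P. falciparum after two generations (96 h, 37 C, 5% CO2). Infected erythrocytes at 0.1% parasitemia, 2% hematocrit, in Albumax-supplemented RPMI 1640.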

| SMILES | Potency [1] | outcome [2] | outcome [3] | outcome [4] | Potency [5] | outcome [6] | Potency [7] | Potency [8] | Potency [9] | Potency [10] | outcome [11] | outcome [12] | Potency [13] | Potency [14] | Potency [15] | outcome [16] | Potency [17] | Potency [18] | outcome [19] | Potency [20] |
| --- | --- | --- | --- | --- | --- | --- | --- | --- | --- | --- | --- | --- | --- | --- | --- | --- | --- | --- | --- | --- |
| Cc1nc2sccn2c(=O)c1CCN1CCC(=C(c2ccc(F)cc2)c2ccc(F)cc2)CC1 | 11.7 µM (active) | inactive | inactive | inactive | inactive | inactive | inactive | inactive | 28.2 µM (active) and inactive | 44.7 µM (active) | inactive | inactive | inactive |  |  |  |  |  |  |  |
| CCc1cccc(N(C)C(N)=Nc2cccc3ccccc23)c1 |  | inactive | inactive | inactive | inactive | inactive | inactive | inactive | inactive | 0.0075 µM (active) |  | inactive |  | inactive | inactive | inactive |  |  |  |  |
| CCN(CC)CCCN(c1ccccc1)C1Cc2ccccc2C1 |  | inactive | inactive | inactive |  | inactive | inactive | inactive |  | inactive |  |  | inactive |  | inactive | inactive | inactive |  |  |  |
| COCC(=O)O[C@]1(CCN(C)CCCc2nc3ccccc3[nH]2)CCc2cc(F)ccc2[C@@H]1C(C)C |  | inactive | inactive | inactive | 5.86 µM (active) | inactive | inactive | inactive | inactive |  |  | inactive |  |  | inactive |  |  | 10.4 µM (active) |  |  |
| CNCCCN1c2ccccc2CCc2ccccc21 |  | inactive | inactive |  |  | inactive | inactive |  |  |  |  | inactive | inactive | inactive | inactive | inactive | inactive |  | inactive |  |
| Cc1cc(C)c(/C=C2\C(=O)Nc3ccccc32)[nH]1 |  |  |  | inactive |  | inactive | inactive | inactive |  |  |  | inactive | 15.8 µM (active) |  | inactive |  |  | inactive | inactive | inactive |
| CC(=O)[C@]1(O)Cc2c(O)c3c(c(O)c2[C@@H](O[C@H]2C[C@H](N)[C@H](O)[C@H](C)O2)C1)C(=O)c1ccccc1C3=O |  |  |  | inactive | 3.7 µM (active) | inactive |  | 26.7 µM (active) | 28.2 µM (active) | 39.8 µM (active) |  | inactive | 11.2 µM (active) | inactive | 1.06 µM (active) |  |  | 0.414 µM (active) |  | 3.29 µM (active) |
| CCOC(=O)C1=C(C)NC(C)=C(C(=O)OC)C1c1cccc(Cl)c1Cl (stereo not given) |  |  | inactive | inactive | 11.7 µM (active) | inactive | inactive |  | inactive | inactive | inactive | inactive | inactive | 11.2 µM (active) | inactive | inactive |  | inactive |  |  |
| CCCCCCCC/C=C\CCCCCCCC(=O)NCc1ccc(O)c(OC)c1 |  | inactive | inactive | inactive |  |  | inactive | inactive | inactive | inactive |  |  | inactive |  | inactive | inactive | inactive |  |  |  |
| CC(=O)[C@@]1(O)CC[C@H]2[C@@H]3CCC4=CC(=O)CC[C@]4(C)[C@H]3CC[C@@]21C | inactive | inactive | inactive | inactive |  | inactive | inactive | inactive |  | inactive |  |  | inactive |  | inactive | inactive | inactive | inactive |  |  |
| CN(C)CCCN1c2ccccc2Sc2ccc(C(F)(F)F)cc21 |  | inactive | inactive | inactive |  | inactive | inactive |  | inactive |  |  | inactive | inactive |  | inactive | inactive | inactive |  |  |  |
